VACV mCherry inh: vaccinia inhibition (mCherry reporter); Vaccinia virus mCherry reporter infection, fluorescence; Potency, µM (series often up to 36.5 µM), for the others: at the highest dose activity change, negative = inhibition, actives largely listed as inhibitors; actives 0.63% (n = 310,000); calls by dose curve; tested in A549 cells; further: nearly all actives have a fitted effect of over 35% in size
VACV Venus inh: inhibitors of vaccinia virus (Venus reporter); AID 720580; actives 0.46% (n = 330,000); Potency, µM (highest dose often 36.5 µM), without a hit: at the top dose activity change, negative = inhibition, most hits filed as inhibitors; Vaccinia virus Venus reporter expression, fluorescence; calls by dose curve; tested in A549 cells; further: nearly all actives have a fitted effect of over 30% in size
HCV inh: blocks hepatitis C virus | Huh7.5.1 HCVcc-Cre infection, luciferase reporter, 44 h | Potency, µM (top dose mostly 41.8 µM), inactives show at the highest dose activity change, negative = inhibition, actives largely listed as inhibitors | actives 3.4% (n = 340,000); active means well fitted inhibition curve with a large enough effect; inconclusive means small, poorly fitted or top-dose-only effect, or another doubt; inactive means no such curve, though single readings can be large or run the other way
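Seed cells (1,000/well) for 4 h; treat with compound and infect with HCVcc-Cre, moi about 0.5. Incubate 44 h, then detect luciferase activity.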
Marburg entry inh: Marburg virus entry inhibition. AID 540276. actives 1.8% (n = 300,000). Marburg virus pseudotyped entry inhibition, cell reporter. Potency, µM (series often up to 37.8 µM), inactives show top-dose activity change, negative = inhibition, actives largely listed as inhibitors; calls by dose curve; tested in HEK293 cells
LASV entry inh: blocks Lassa virus binding to or entry into cells | AID 540256 | actives 1.2% (n = 300,000) | Potency, µM (titrated, usually from 37.9 µM), without a hit: at the highest dose activity change, negative = inhibition, usual class: inhibitors | Lassa virus pseudotype entry inhibition, cell reporter; calls by dose curve; tested in HEK293 cells; further: nearly all actives have a fitted effect of over 50% in size
* = called active by the depositor; i = inactive; ? = inconclusive; . = no result shown; [ ] = another dose, or the depositor's remark. An excerpt weighted towards active compounds, which were near 4.6% of everything screened. On the % scale 0 is the no-effect control and ±100 the full control effect; potency means the concentration at half of the fitted maximal effect.

SMILES | VACV mCherry inh | VACV Venus inh | HCV inh | Marburg entry inh | LASV entry inh
O=c1ccc2ccc(Oc3ccc([N+](=O)[O-])cc3Cl)cc2o1 | -24% | -22% | 11µM* | ? | 10%[46.1 µM]
Cc1cc(N/N=C/c2ccccc2)nc(NCc2ccccc2)n1 | 10µM* | ? | 6.3µM* | ? | ?
c1ccc2c(CCNc3ncnc4nc[nH]c34)cccc2c1 | . | . | 11µM* | ? | 1%
CCN1CC2=C(OC(N)=C(C#N)C2c2cccs2)/C(=C/c2cccs2)C1 (stereo not drawn) | i | -20% | 22µM* | ? | ?
COc1ccc(CNC(=O)C(c2ccc(C)o2)N(Cc2cccs2)C(=O)Cc2cccs2)cc1 (stereo not drawn) | ? | -25% | 11µM* | ? | 11µM*
FC(F)(F)c1cccc(N2CCN(c3ncnc4c3nc3n4CCCC3)CC2)c1 | -28%[7.34 µM] | -23%[7.34 µM] | . | . | -1%[46.1 µM]
COc1ccc(-c2sc3cc4c(cc3c2-c2ccc(OCCN3CCOCC3)cc2)OCO4)cc1 | -20% | -9% | -49% | . | .
O=C([C@@H]1CC=C[C@@H]2CCN(C3CCCCC3)C(=O)[C@@H]21)N1CCOCC1 | i | -11% | . | . | .
CCOc1ccccc1CNc1ncnc2onc(-c3ccc(F)cc3)c12 | -1% | -5% | . | . | 23%[46.1 µM]
O=C(Nc1nc2ccccc2[nH]1)c1ccc(Cl)cc1 | -31% | -24% | ? | ? | 2.5µM*
O=C(c1ccccc1)N1CCN(C(=O)N2CCOCC2)CC1 | . | . | 13% | -10% | -2%
Cc1ccc(-c2c(NC(=O)C(C)C)n(C)c3ccccc3c2=O)cc1 | -8% | -6% | 3.2µM* | -21% | 3%
CCCc1nn(-c2cc(Cl)ccc2OC)c2c1C(=O)CC(C)(C)C2 | ? | -18% | -27% | . | .
CCCCCCCCCCCCCCCCn1cc[n+](C)c1 | ? | ? | 5.6µM* | ? | -28%
O=C(NC1CCCCC1)C(c1ccccn1)N(C(=O)Cc1cccs1)c1ccc(Cl)cc1 (stereo not drawn) | . | . | -8% | 10µM* | -27%
CCOC(=O)CNC(=O)N1CCN(c2nnc(C)c3c(C)n(-c4ccc(Cl)cc4)nc23)CC1 | -7% | -2% | . | . | -19%[46.1 µM]
N#CCC(=O)N/N=C/c1ccc(Cl)cc1 | -25% | -10% | 15% | -1%[46.1 µM] | 2%
O=C(Nc1sc2c(c1C(=O)O)CCCC2)c1ccc(F)cc1 | -1% | -16% | 4% | 2.5µM* | ?
CCOc1cc2[nH]c(=S)n(Cc3ccc(C(=O)NCCN(CC)CC)cc3)c(=O)c2cc1OCC | i | -12% | ? | 10µM* | 10%[46.1 µM]
CCCCN(C)CC(O)Cn1cc(/C=C/C(=O)c2ccc(C)cc2)c2ccccc21 (stereo not drawn) | ? | ? | 13µM* | ? | ?
COc1ccc2cc([C@H](C)CO)ccc2c1 | -13% | ? | . | . | .
COc1cc(C(CCN2CCCC2)c2c(OC)cc(OC)c3ccc(=O)oc23)cc(OC)c1OC (stereo not drawn) | 26% | -11% | 2µM* | . | .
O=C(O)C1CCCN1c1nc(-c2ccc(Cl)c(Cl)c2)cc(C(F)(F)F)n1 (stereo not drawn) | ? | ? | ? | 0.5µM* | ?
COc1ccccc1NC(=O)CSc1nc2n[nH]c(C)c2c(=N)n1-c1ccccc1Cl | . | . | 11µM* | 15µM* | ?
COc1ccc(NS(=O)(=O)c2ccc(C(=O)N3CCN(Cc4ccccc4)CC3)cc2)cc1 | -22% | -26% | 11µM* | . | .
SMILES | VACV mCherry inh | VACV Venus inh | HCV inh | Marburg entry inh | LASV entry inh
Cc1ccc(-c2cc(C(F)(F)F)n3nc(C(=O)NCCCn4ccnc4)cc3n2)cc1C | . | . | 5µM* | -11% | 0%
CCOC(=O)c1c(NC(=O)CN2CCCCC2)sc(CN(C)C)c1-c1ccccc1 | i | -16% | 22µM* | ? | ?
CS(=O)(=O)c1ccc(-c2cccc3c2OC(CNC(=O)c2cc(C4CC4)[nH]n2)C3)cc1 (stereo not drawn) | -8% | 2% | . | . | .
CC1=NN(C(=S)Nc2ccccc2)C(c2ccccc2)C1 (stereo not drawn) | -8% | 3% | 25% | 8% | 11%
Cn1c(/C=N/Nc2nc3ccccc3[nH]2)nc2ccccc21 | ? | -11% | ? | ? | ?
CC(C)CCNC(=O)c1cn(C)c2ccc(S(=O)(=O)N3CCOCC3)cc2c1=O | i | -26% | . | 26%[46.1 µM] | 18%[46.1 µM]
Cc1ccc(C)c(S(=O)(=O)NCc2nc(N3CCCC3)c3cc(Cl)ccc3n2)c1 | -9% | -5% | . | . | .
CC(=O)OCC(=O)[C@@]1(O)CCC2C3CC[C@H]4CC(O)CC[C@@]4(C)C3C(=O)C[C@]21C (stereo partly drawn) | i | 5% | . | . | .
COc1cc(-c2cc(C)c3cccc(OC)c3n2)cc2c1OCCN(C(=O)Cn1nc(C)cc1C)C2 | -7% | -1% | . | . | .
CCN(CC)c1ccc(/C=N/NC(=O)c2c(Cl)cnn2C)c(O)c1 | 1.1µM* | ? | 3.5µM* | 1.1µM* | 21µM*
O=C(C(=Cc1ccccc1)CN1CCCCC1)c1ccccc1 | -27% | ? | 2.2µM* | ? | 3.5µM*
CC(O)(COc1ccccc1)c1ccc2c(c1)CN(Cc1cccnc1)CCO2 (stereo not drawn) | -19% | -5% | . | . | .
Cc1ccc2c(CC(=O)Nc3c(C(=O)c4ccc(C)c(F)c4)oc4ccccc34)coc2c1 | -15% | -13% | . | 21%[46.1 µM] | 15%[46.1 µM]
COC(=O)c1ccc(C(=O)OC)c(NC(=O)N2CC3CCCN3c3ccccc32)c1 (stereo not drawn) | -7% | -5% | . | . | -3%[46.1 µM]
CN1CCN(C(CNC(=O)c2cccc(F)c2)c2ccc3c(c2)OCO3)CC1 (stereo not drawn) | -7% | -5% | . | . | 24%[46.1 µM]
O=c1cnn([C@@H]2O[C@H](CO)[C@@H](O)[C@H]2O)c(=O)[nH]1 | ? | 0% | -68% | ? | 0.092µM*
O=C(NCCSc1ccccc1)c1ccc(Br)cc1 | -13% | -14% | -13% | ? | 13µM*
Cc1cc(SCC(=O)NCc2ccccc2Cl)nc(=O)[nH]1 | -9% | 6% | . | . | 6%[46.1 µM]
COC1(OC)C(/C=C/c2ccc(C)cc2)C(C#N)(C#N)C1(OC)OC (stereo not drawn) | 14µM* | 28µM* | ? | ? | ?
CCNc1ccc(/C=C2\C=Cc3ccccc32)cc1 | -8% | -5% | . | . | .
COc1ccc(-c2cc(C(F)(F)F)nc(NCc3ccco3)n2)cc1OC | . | . | ? | -2% | 3%
CN1CCN(c2ccc(C(=O)c3ccc(Br)cc3)cc2[N+](=O)[O-])CC1 | -18% | -19% | 10µM* | 7.9µM* | 16%
COc1ccc(NC(=O)N(C)[C@H]2C[C@H]3c4[nH]c5ccc(-c6ccc(OC)cc6)cc5c4CCN3C(=O)[C@H]2[C@H](C)O)cc1 | -27% | ? | . | . | .
Cc1cc(N2CCOCC2)nc(SCc2c(Cl)cccc2Cl)n1 | ? | ? | 11µM* | -24% | -21%
O=C1C(Cl)=C(NCc2cccnc2)C(=O)c2ccccc21 | ? | 28µM* | 13µM* | ? | ?
CCN1C(=O)c2ccccc2S(=O)c2ccc(C(=O)N3CCN(c4cccc(Cl)c4)CC3)cc21 (stereo not drawn) | -14% | -18% | . | -23%[46.1 µM] | -21%[46.1 µM]
O=C1C(F)=CC(COC(c2ccccc2)(c2ccccc2)c2ccccc2)OC1n1cc(F)c(=O)[nH]c1=O (stereo not drawn) | 10µM* | ? | ? | ? | 5.6µM*
